# Test results as given in PubChem BioAssay AID2314 (National Center for Advancing Translational Sciences (NCATS), 2010).
# The whole screen tested about 300,000 compounds, of which about 37,000 (12%) were called active. Cut-off read from the data, not from the text of the source: active = max response mostly above about 13% (no sharp cut-off); inactive = mostly below about 14%. This excerpt belongs to a sample that is enriched for actives.
# Assay: Cycloheximide Counterscreen for Small Molecule Inhibitors of Shiga Toxin; note: read at 38.3 µM for the half of the compounds with a filed dose; 0% is about no effect
# Settings: cell reporter, cycloheximide protein synthesis inhibition counterscreen; stronger effect = higher value
row,Structure (SMILES),max response
1,CCN(C(=O)CN1CCN(Cc2ccccc2)CC1)c1c(N)n(Cc2ccccc2)c(=O)[nH]c1=O,-1.94% (inactive)
2,COC(=O)/C(=C\Nc1ccccc1)NC(=O)c1ccc(Cl)cc1Cl,16.3% (inactive)
3,CCCCCCCN=C(C)c1ccccc1O,-3.52% (inactive)
4,O=C1c2ccccc2S(=O)(=O)N1Cc1c(F)cccc1Cl,-0.645% (inactive)
5,O=C1c2ccccc2C(=O)c2c1cccc2N1CCN(CCO)CC1,28.2% (active)
6,c1ccc2c(CSCc3nc4ccccc4[nH]3)cccc2c1,13.2% (active)
7,Cc1ccc(-c2cc(C(=O)Nc3nn[nH]n3)c3ccccc3n2)c(C)c1,-3.28% (inactive)
8,COc1ccc(-c2c(-c3ccc(OC)cc3O)nc(C)nc2C(F)(F)F)cc1,-2.37% (inactive)
9,COc1ccccc1/C=C/C=N/NC(=O)CN1CCN(Cc2ccccc2)CC1,-1.49% (inactive)
10,Cc1ccc2[nH]c(=O)c(CC(=O)O)c(-c3ccccc3)c2c1,-1.3% (inactive)
11,O=C(Nc1ccc2c(c1)OCCO2)C(c1ccc(F)cc1)N1CCCCC1 (stereo unspecified),-0.355% (inactive)
12,CC(C)c1ccc(N2CCN(C(=O)c3ccccc3NC(=O)/C=C(\C(=O)O)c3ccccc3)CC2)cc1,24.6% (inactive)
13,CSc1ccccc1NC(=O)CN(C)CC(=O)Nc1ccc(Cl)cc1[N+](=O)[O-],7.28% (inactive)
14,O=C(N/N=C/c1cc([N+](=O)[O-])ccc1O)/C(=C\c1cccs1)NC(=O)c1ccccc1,-1.19% (inactive)
15,Cc1ccc(CNC(=O)C2CCCN2S(=O)(=O)c2ccc3c(c2)C(C)(C)C(=O)N3C)cc1 (stereo unspecified),-3.55% (inactive)
16,COC(=O)CN1C(=O)C(C)(C)Oc2ccc(C(=O)Nc3cccc(OC)c3)cc21,-5.75% (inactive)
17,O=[N+]([O-])c1ccccc1N/N=C1\CCc2ccccc21,22.3% (active)
18,OCC1(Cc2ccccc2)CCN(Cc2cc3ccccc3o2)CC1,1.07% (inactive)
19,COc1cc(SC)ccc1C(=O)Nc1cc(C)ccn1,40.1% (active)
20,CC(=O)Oc1cc2c(C(=O)NCCN3CCOCC3)c(C)oc2c2ccccc12,23.5% (active)
21,O=C(CN1CCN(Cc2ccccc2)CC1)Nc1ccc(F)c(F)c1,2.05% (inactive)
22,COc1cccc(CC(=O)Nc2nc(-c3ccc(OC)c(OC)c3)cs2)c1,-5.12% (inactive)
23,Cc1oc(-c2ccccc2Cl)[n+]([O-])c1C,-1.24% (inactive)

row,Structure (SMILES),max response
1,CCCCc1ccc(NC(=O)NCc2cccnc2)cc1,16% (inactive)
2,O=C(Cn1cc(C(=O)C2CC2)c2ccccc21)Nc1ccccc1Cl,-7.35% (inactive)
3,CC(=O)Nc1ccc(NS(=O)(=O)c2ccc3c(c2)NC(=O)CC(=O)N3)cc1,-2.79% (inactive)
4,NC(=O)c1c(NC(=O)c2ccccc2)sc2c1CCCC2,31.6% (active)
5,COc1ccc(C(=O)CCC(=O)Nc2cccnc2)c(OC)c1,-5.23% (inactive)
6,CCOC(=O)c1c(-c2ccc(C)cc2)csc1/N=C(\C)C1=C(O)c2ccccc2C1=O,11.2% (active)
7,CC1CN(CC(=O)NC(C)c2ccccc2)CC(C)O1 (stereo unspecified),-1.49% (inactive)
8,O=C(O)/C=C\C(=O)Nc1ccc(OCc2ccccc2)cc1,21.5% (inactive)
9,COc1ccc2c(c1)CCc1c(C(=O)N3CCc4ccccc4C3)noc1-2,30.1% (active)
10,CCOC(=O)C1(CCOC)CCN(Cc2cc3ccccc3s2)CC1,-0.534% (inactive)
11,COc1ccc(CCNC(=O)c2c(C)nn(-c3ccccc3)c2Cl)cc1,-2.65% (inactive)
12,CCC(C)(C)c1ccc(Oc2ccc(NC(=O)COC(=O)C3=COCCO3)cc2)cc1,5.65% (inactive)
13,COc1cc2c(cc1/C=C1/NC(=O)N(c3ccccc3)C1=O)OCO2,6.72% (inactive)
14,Cc1ccc(-c2nc(C)sc2CC(=O)OCC(=O)Nc2c(F)cccc2F)cc1,1.62% (inactive)
15,CC(C)(C)c1ccc(NC(=O)NCc2ccco2)cc1,47.3% (active)
16,CCCCN=C1C([N+](=O)[O-])=CC=C2C1=NC1(CCCCC1)N2O,4.25% (inactive)
17,CC1=C(C(=O)OCC2CCCCC2)C(c2ccc(F)cc2)NC(=O)N1 (stereo unspecified),-1.88% (inactive)
18,COc1ccc(/C=N/S(=O)(=O)c2ccccc2)cc1OC,-3.6% (inactive)
19,CN(C(=O)CSc1nnc(-c2n[nH]c3ccccc23)o1)c1ccccc1,15.1% (active)
20,CCOc1ccc(N(C)S(=O)(=O)c2cnc[nH]2)cc1,-3.61% (inactive)
21,CCn1c(/C=C/c2ccc([N+](=O)[O-])o2)nc2ccccc2c1=O,-4.66% (inactive)
22,CC1(C)Cc2ccccc2/C(=C/C(=O)c2ccccc2)N1,4.21% (inactive)
23,COc1cc(/C=N/NC(=O)CCc2n[nH]c(=O)[nH]c2=O)ccc1O,-0.284% (inactive)

row,Structure (SMILES),max response
1,c1ccc(-c2cc(-c3nnc4sc(-c5ccccn5)nn34)[nH]n2)cc1,5.86% (inactive)
2,COCc1cc(=O)oc2cc(NS(=O)(=O)c3ccc(C)cc3)ccc12,2.21% (inactive)
3,O=C(NCCc1ccccc1Cl)C1CCC(=O)N(CCCc2ccccc2)C1 (stereo unspecified),-1.41% (inactive)
4,CCS(=O)(=O)N1CCC(N2CCN(c3ccccc3)CC2)CC1,-2.51% (inactive)
5,Clc1ccc(Nc2nc(-c3cccs3)cs2)nc1,37.5% (active)
6,O=C(NC1CCN(Cc2ccccc2)CC1)c1c(F)cccc1F,-3.43% (inactive)
7,C=C(C)CSc1nc(N)c2c3c(sc2n1)CCC3,18.4% (active)
8,Cc1ccc(-n2c(O)c(C=NCC3CCCO3)c(=O)[nH]c2=O)c(C)c1 (stereo unspecified),-0.95% (inactive)
9,COC(=O)c1ccc(C(NC(=O)OCc2ccccc2)/C(F)=C/[C@@H](C)C(=O)O)cc1 (stereo partly specified),6.37% (inactive)
10,Cc1noc(C)c1COc1cccc(C(=O)Nc2cccnc2)c1,-2.49% (inactive)
11,CCCCN(CCCC)CC(O)Cn1c2ccccc2c(=O)c2ccccc21 (stereo unspecified),1.42% (inactive)
12,O=C(O)c1ccc(OCC2CCCO2)cc1 (stereo unspecified),-2.17% (inactive)
13,COC(=O)CN1C(=O)[C@H]2[C@@H](C3CC3)N3C(=O)CN(Cc4ccc(-c5ccccc5)cc4)C(=O)[C@@]3(Cc3ccccc3)[C@H]2C1=O,-3.99% (inactive)
14,CCC(=O)OCc1c(C(F)(F)F)nn(C)c1Oc1cccc(C(F)(F)F)c1,-1.08% (inactive)
15,CC/C(=N\NC(=S)NC(C)C)c1ccc(OC(F)F)cc1,7.39% (inactive)
16,COc1cccc(NC(=O)CCNS(=O)(=O)c2ccc3c(c2)oc(=O)n3C)c1,0.768% (inactive)
17,COc1cc(/C=C/C(=O)OCC(=O)Nc2cccc(Oc3ccccc3)c2)ccc1O,10.4% (inactive)
18,COc1cc(NC(=O)C2=CC(c3ccc(C)cc3)=NS(=O)(=O)N2C)cc(OC)c1OC,-1.64% (inactive)
19,Cc1c(CC(=O)NCC(=O)NCC(=O)O)c(=O)oc2cc3oc4c(c3cc12)CCCC4,-2.59% (inactive)
20,CCOC(=O)Cc1csc(NC(=O)CSc2ccc(Br)cc2)n1,-1.14% (inactive)
21,CCOC(=O)C1CCN(C(=O)COc2cccc3ccccc23)CC1,21.6% (active)
22,Cc1c2cnn(CC(=O)NCc3ccccn3)c(=O)c2c(C)n1Cc1ccc(Cl)cc1,-3.5% (inactive)
23,COc1ccc(NC(=O)CSc2ncnc3[nH]ncc23)cc1,1.38% (inactive)

row,Structure (SMILES),max response
1,CC1CCCN(S(=O)(=O)c2ccc(N(C(=O)c3cnccn3)C(C(=O)NC3CCCCC3)c3cccs3)cc2)C1 (stereo unspecified),-3.46% (inactive)
2,CC(=O)Nc1ccc(NC(=O)CN2C(=O)COc3ccc(S(=O)(=O)N4CCCCC4)cc32)cc1,-11.2% (inactive)
3,O=C(Cc1ccccc1F)NC1CCSc2ccccc21 (stereo unspecified),-2.13% (inactive)
4,COc1cc(/C=C2/C(=O)NN(c3cccc(Cl)c3)C2=O)cc(Br)c1O,0.32% (inactive)
5,Cc1ccc2nc(SCC(=O)NC3CCCC3)[nH]c2c1,-3.78% (inactive)
6,CCCCCCCCn1c2c(c(=N)c3c1CCC3)CCCC2,-1.22% (inactive)
7,COCCNC(=O)c1ccc(N2CCC3(CC2)OCCO3)c([N+](=O)[O-])c1,-2.09% (inactive)
8,CCCCC(CCC(=O)Nc1ccc(C(=O)OCC)cc1)C(=O)O (stereo unspecified),0.691% (inactive)
9,COc1cccc(-c2nc(S(=O)(=O)c3ccccc3)c(N3CCOCC3)o2)c1,-1.61% (inactive)
10,CC(C)CNC(=S)NNC(=O)c1nn(C)cc1Cl,-2.88% (inactive)
11,CC(C)CC(=O)Nc1nnc(S(=O)(=O)N(C)c2ccc(Cl)cc2)s1,-2.39% (inactive)
12,CCn1cc(C(=O)NCCO)c(=O)c2cc(F)c(N3CCN(C)CC3)cc21,1.78% (inactive)
13,CCCNC(=O)C(=O)Nc1cc2c3c(c1)CCC(=O)N3CCC2,-6.21% (inactive)
14,O=S1(=O)CCO[C@H]2Cc3ccccc3[C@H]2N1Cc1ccccc1,-1.34% (inactive)
15,O=C(c1cc(-c2ccncc2)nc2ccccc12)N1CCC2(CC1)OCCO2,2.43% (inactive)
16,Cc1cccc(Nc2nc(-c3ccccc3)cs2)n1,56.2% (active)
17,O=C(N/N=C/c1cc2c(cc1Br)OCO2)C1COc2ccccc2O1 (stereo unspecified),52.6% (active)
18,Cn1c(=O)c2cn(-c3cccc4ccccc34)cc2n(C)c1=O,18.7% (inactive)
19,COc1ccc(-n2ncc3c(N4CCCc5ccccc54)ncnc32)cc1,44.9% (active)
20,Cc1ccc2c(CC(=O)NCc3cccs3)coc2c1,29.3% (active)
21,CCN(CC)S(=O)(=O)c1ccc(N(C)Cc2cccc(OC)c2OC)nc1,10.4% (inactive)
22,COc1ccccc1N1CCN(S(=O)(=O)c2ccc(Cl)cc2)CC1,-4.44% (inactive)
